High-throughput results from PubChem.
AI-2 QS mod: modulates the Vibrio harveyi AI-2 quorum sensing system; Vibrio harveyi JMH597 AI-2 luminescence/OD600 ratio, 9 h; hits give low values; strain lacks LuxN and CqsS sensors; 0 = neutral-control median; activity change, % at 7.5 µM; hit rate 0.4% among 300,000; in the data active = activity change below about -75%, passing the limit was not always enough;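 also: luminescence divided by OD600 gain over 9 h not by final OD600 alone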
SMARCA2 act: SMARCA2 function activation, primary screen; MG213 cells, MMTV-luciferase reporter, dexamethasone, overnight; activation, % at 9.1 µM; hit rate 1% among 370,000; AID 652017; in the data active = activation above about 7.8%;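 also: 0% = vehicle wells and 100% = reference activator wells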
HSF1 inhib: HSF1 inhibition | hit rate 0.77% among 300,000 | NIH3T3-HGL HSE-luciferase, MG132-induced, luminescence 8 h; hits give low values | activity change, negative = inhibition, % at 7.5 µM (by protocol) | AID 2098;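 active = more than half of replicate wells show activity change below -50%, luminescence cut by over half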;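 also: luciferase reports HSF-1 transcriptional activity via heat shock element; 0% = median of DMSO wells and -100% = zero luminescence signal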
PG9 Ab binder: binds the HIV-1 gp120 antibody PG9; TR-FRET gp120-PG9 antibody binding; inhibition, % at 6.7 µM; hit rate 0.43% among 360,000; AID 624416; in the data active = inhibition above about 8.5%
HSP90 refold inh: HSP90 refolding inhibition in rabbit reticulocyte lysate | luciferase refolding luminescence, 3 h | inhibition, % at 5.6 µM | hit rate 0.91% among 290,000 | AID 1789;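 active = inhibition above the screen-wide mean plus 3 SD, computed separately per campaign, cut at about 16% in these data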;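 also: 0% = DMSO wells and 100% = 60 µM geldanamycin wells; inhibitors lower the luminescence because luciferase stays unfolded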
GAA850 FXN act: increases GAA850 frataxin promoter reporter activity; HEK293 lucGAA850 FXN promoter luciferase reporter, 24 h; percent of 10 µM SAHA response; activation, % at 6 µM; hit rate 0.56% among 360,000; AID 540364;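 active = activation above the average of all compounds screened plus 3 SD, cutoff fixed separately per campaign, cut at about 7.5% in these data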;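 also: 0% = DMSO wells and 100% = 10 µM SAHA wells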
The depositor's hits bear a star; . = no result given. In the library only some 3.4% were active in any assay of this set; here they are far more common.

SMILES	AI-2 QS mod	SMARCA2 act	HSF1 inhib	PG9 Ab binder	HSP90 refold inh	GAA850 FXN act
CCN(C)C1CN(Cc2cn(Cc3cc(C)cc(C)c3)nn2)S(=O)(=O)C1 (stereo unspecified)	.	-4	.	-2	.	.
O=C(c1ccco1)N1CCN(C(=O)c2ccco2)CC1	.	-3	.	-1	.	.
COc1ccc(/C=C/c2nc3ccccc3n2C)cc1	10	-4	-10	-1	40*	-9
COc1cccc(CNC(=O)C2CCC(CNS(=O)(=O)c3cccc4cccnc34)CC2)c1OC (stereo unspecified)	.	-1	.	.	.	.
COC(=O)C1CN(C2CC2)CCS(=O)(=O)N1Cc1cn(Cc2ccc(F)cc2)nn1 (stereo unspecified)	.	-1	.	.	.	.
COc1ccc(OC)c(Cc2nnc(CCC(=O)NC3CCCCC3)o2)c1	8	0	9	0	-1	1
CCC1(c2ccc(F)cc2)NC(=O)N(CC(=O)NCc2ccc(C)cc2)C1=O (stereo unspecified)	-78*	5	4	-1	3	0
COc1ccc(-c2nn(-c3ccccc3)cc2/C=N/Nc2ccc(Cl)c(C(=O)O)c2)cc1OC	13	-2	-4	0	17*	2
Cc1ccc(NC(=O)OCCCN2C(=O)CCC23CCC(C)CC3)cc1 (stereo unspecified)	.	5	.	.	.	.
CCCCc1c(-c2ccccc2OC)ncn1Cc1cccc(F)c1F	.	-1	.	0	.	.
COc1cccc(N2CCN(C(=O)c3ccc4nc(N5CCCCC5)sc4c3)CC2)c1	28	1	-23	-1	59*	4
COc1cccc(C(=O)Nc2nnc(-c3ccc(Cl)cc3)o2)c1	-87*	-5	-5	-1	.	-1
O=C1c2ccccc2NC(c2ccccc2)N1CCCN1CCOCC1 (stereo unspecified)	4	-2	7	-1	5	0
Cc1c(NCc2nc3ccccc3[nH]2)c(=O)n(-c2ccccc2)n1C	38	7.8*	-5	-3	-1	2
COc1ccc(-c2cc(C(=O)N3CCCCCC3)no2)cc1	-72	2	25	-1	10	2
CCOc1ccc(NC(=O)c2cccc(NC(=O)c3ccccc3)c2)cc1	-10	-1	-1	0	3	0
COc1ccc(-c2cc3nc(C)n(N)c(=O)c3s2)cc1	5	-6	-70*	-2	85*	-12
O=C(O)c1ccc(N/N=C/c2ccc(-c3ccc(Br)cc3)o2)cc1	-96*	-1	-3	-4	0	3
CSc1nc(Oc2ccc(F)cc2)c2ccccc2n1	7	1	0	0	-1	2
O=C(N[C@H](Cc1ccccc1)C(=O)N1CCCN(Cc2ccccc2F)CC1)[C@H]1O[C@@H](n2ccc(=O)[nH]c2=O)[C@H](O)[C@@H]1O	.	-4	.	-1	.	.
O=C(NCCc1ccccc1)c1cc2ncc(Br)cn2n1	24	8.1*	-1	-2	-3	1
CC(=O)[C@]1(O)Cc2c(O)c3c(c(O)c2[C@@H](O[C@H]2C[C@H](N)[C@H](O)[C@H](C)O2)C1)C(=O)c1ccccc1C3=O	2	.	-79*	.	.	.
O=c1cc(-c2ccc(F)cc2)[nH][nH]1	8	-3	20	-1	17*	-1
COc1cccc(OCCSc2nnc3sc4ccccc4n23)c1	17	6	0	1	-1	2
COc1ccc(-c2noc(Cc3ccc(Cl)cc3)n2)cc1OC	-10	4	2	-2	-2	0
SMILES	AI-2 QS mod	SMARCA2 act	HSF1 inhib	PG9 Ab binder	HSP90 refold inh	GAA850 FXN act
O=C1CCCCC1Nc1ccc2ccccc2c1 (stereo unspecified)	.	2	.	-5	.	1
OC(COc1ccc2ccccc2c1Br)Cn1cnc(-c2ccccc2)c1 (stereo unspecified)	15	-2	-82*	2	1	0
Cc1ccccc1N=Nc1c(N)[nH]n(-c2ccccc2)c1=O	.	-1	.	.	.	.
Cc1ccc(SCCCn2cncn2)cc1	-35	-4	-71*	-1	3	1
O=C(CCc1nnc2ccc(N3CCC4(CC3)OCCO4)nn12)NCc1ccc(F)cc1	6	-2	-72*	1	1	0
CCOc1ccc2nc(NC(=O)C3CCCO3)sc2c1 (stereo unspecified)	-4	6	13	-3	4	2
CC(C)c1ccc(NC(=O)N(CCc2nc3ccccc3[nH]2)C2CCCC2)cc1	48	2	-61*	2	3	-4
O=C(O)c1cc2cc(F)ccc2[nH]1	11	-4	-64*	0	-4	-2
O=C(NCc1ccc2c(c1)OCO2)c1cccc(C(=O)NCc2ccc3c(c2)OCO3)c1	-85*	-2	-9	4	-1	1
CN1[C@@H](Cc2ccccc2)COc2cccc(N3CCSCC3)c2S1(=O)=O	.	-2	.	.	.	.
COc1cc(NC(=O)c2cccs2)c(C(=O)OCC(=O)c2cc(C)n(-c3ccccc3)c2C)cc1OC	13	-11	-4	2	0	-11
Cc1nc2ncnn2c(C)c1CCC(=O)N1CCc2ccccc2C1	13	7.9*	-1	-1	0	0
Cc1cc(O)c(C(C)C)cc1N=Cc1ccc([N+](=O)[O-])cc1	.	1	.	-5	.	-2
CCCCCSc1nc(C)c(CC(=O)O)c(=O)[nH]1	20	-2	-92*	0	5	0
C=CCNc1nnnc2c1sc1nc(N3CCOCC3)c3c(c12)CCCC3	3	-5	-68*	0	-1	1
COc1ccc(C2NC(=S)N(Cc3ccc(Cl)cc3)C(C)=C2C(C)=O)cc1 (stereo unspecified)	.	-5	.	-2	.	.
Cc1c(C2=CCN(S(=O)(=O)c3ccc(Br)cc3)CC2)c2ccccc2n1C	6	-2	-60*	-2	4	0
COc1ccccc1C(=O)NCc1ccc(-c2nc3ccccc3s2)cc1	23	-5	-59*	-2	11	-6
N#Cc1ccc(-c2nc3ccc(Br)cn3c2Cc2cccc(F)c2)cc1	.	1	.	4	.	.
Cc1ccc(C(=O)Nc2ccc3c(c2)ncn3C)cc1	43	2	19	0	-2	3
O=C(Cn1nnc(-c2cccs2)n1)NCc1ccco1	32	4	1	1	-1	1
O=C(c1ccco1)n1c(=S)nc2ccccn21	33	7.9*	18	0	-1	2
CCOc1ccc(S(=O)(=O)NCc2cccs2)cc1	5	-2	-2	-1	1	3
O=S(=O)(c1ccc(Cl)cc1)N1CCN(C(=S)Nc2ccccc2F)CC1	0	-1	0	-1	0	0
CN(C)CCN(C(=O)c1ccc(S(=O)(=O)N(C)c2ccccc2)cc1)c1nc2cc3c(cc2s1)OCO3	3	-1	3	-1	0	1
CCC(=O)N1CCN(c2ccc(NC(=O)c3ccc([N+](=O)[O-])o3)cc2)CC1	63	1	-76*	-1	5	3
COc1ccc(C(O)c2ncc(-c3cccc4ccccc34)[nH]2)cc1F (stereo unspecified)	.	-2	.	-3	.	0
